The nature of assay [1]: AP1 Signaling Pathway (AID 357).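 Also: ME-180 reporter cells stimulated with EGF at its EC50 level; % is scaled to controls: 0 for no effect and ±100 for the full control effect.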 Conditions: ME-180 AP-1-bla reporter, EGF-induced, beta-lactamase ratio, 5 h; at 17.2 µM (top of the series) unless noted. A digest of the protocol:
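Beta-lactamase reporter under AP-1 response element, ME-180 background. Stimulus: EC50 EGF. Compound exposure 5 h, 37 °C. Detection: CCF4, 2.5 h RT, 460/530 nm. Values: AC50 from titration.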

Assay [2] in a line: NFAT Signaling Pathway (AID 444).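 Also: carbachol stimulus at about its EC50 of 1 µM final; % is scaled to controls: 0 for no effect and ±100 for the full control effect.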 Conditions: Jurkat NFAT-bla M1, carbachol, beta-lactamase ratio, 5 h; at 17.2 µM (top of the series) unless noted. In a few lines: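 Jurkat cells with NFAT-driven β-lactamase reporter and co-expressed M1 receptor, stimulated with carbachol (final 1 uM, ~EC50), compound titration, 5 h at 37 °C. CCF4 loaded 1 h at RT; 460/530 nm ratio gave %activity and AC50.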

Assay [3] in a line: Stat Signaling Pathway (AID 446).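 Also: ME-180 cervical cancer cells given 40 pM IL-6 alongside compound; SIE-controlled beta-lactamase reporter measured as 460/530 nm FRET emission ratio; % is scaled to controls: 0 for no effect and ±100 for the full control effect.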 The conditions noted are these: ME-180 (cervical carcinoma) SIE beta-lactamase reporter, IL-6 stimulated, 5 h; at 17.2 µM (top of the series) unless noted. A digest of the protocol:
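Emission at 460 and 530 nm (excitation 405 nm) reports SIE-controlled beta-lactamase in ME-180 cells. Cells received compound with 40 pM IL-6 for 5 hrs at 37 C; data scaled between 300 pM IL-6 and 125 nM JAK-inhibitor controls.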

Assay [4] has as its target Glucocorticoid receptor (Homo sapiens) (UniProt P04150). Put plainly: GR-GFP Redistribution (AID 450;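 active = compounds whose dose series gives a full or clear partial fitted curve of increased nuclear translocation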; also: potency is read from the fitted curve at half-maximal effect).

Unmarked numbers belong to inactive results. Results filed as inconclusive are left out. The source made the active and inactive calls. Unless noted, calls follow the shape of the dose curve; as a rule, active = well fitted curve in either direction with a large enough effect (not every such curve was filed as active); inconclusive = small, poorly fitted or top-dose-only effect, or another doubt; inactive = flat fitted curve, though single readings scatter. A value given as a limit tells only on which side of the number the result lay.

Sequence of Glucocorticoid receptor (Homo sapiens) (P04150 whole entry, looked up): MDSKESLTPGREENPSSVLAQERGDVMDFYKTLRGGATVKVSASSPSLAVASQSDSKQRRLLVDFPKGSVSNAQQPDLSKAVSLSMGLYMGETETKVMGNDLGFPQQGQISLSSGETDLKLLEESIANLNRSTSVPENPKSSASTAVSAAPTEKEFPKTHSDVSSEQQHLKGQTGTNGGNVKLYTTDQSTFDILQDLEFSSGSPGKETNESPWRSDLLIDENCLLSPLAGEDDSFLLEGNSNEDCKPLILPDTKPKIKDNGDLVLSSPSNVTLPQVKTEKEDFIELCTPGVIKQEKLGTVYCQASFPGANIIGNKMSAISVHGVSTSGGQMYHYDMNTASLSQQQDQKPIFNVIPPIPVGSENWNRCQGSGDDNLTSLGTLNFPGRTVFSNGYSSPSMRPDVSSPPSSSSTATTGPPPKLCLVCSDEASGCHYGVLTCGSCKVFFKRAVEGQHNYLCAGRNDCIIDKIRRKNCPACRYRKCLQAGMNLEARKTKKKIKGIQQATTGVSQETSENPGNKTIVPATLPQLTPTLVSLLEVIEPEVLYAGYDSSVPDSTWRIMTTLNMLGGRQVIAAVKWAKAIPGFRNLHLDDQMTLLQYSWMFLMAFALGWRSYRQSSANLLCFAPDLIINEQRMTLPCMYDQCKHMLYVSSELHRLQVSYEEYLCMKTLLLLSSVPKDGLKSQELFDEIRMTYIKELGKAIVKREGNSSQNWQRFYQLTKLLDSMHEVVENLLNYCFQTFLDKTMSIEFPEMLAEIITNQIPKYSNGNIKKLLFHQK

Consider `COc1ccc(-c2nc3n(n2)C(=O)CC(c2ccco2)S3)cc1` (stereo not given), for which the results for the activity change, negative = inhibition in assay [1] and in assay [2] were -9.14% and 0.813%, respectively. Besides, the activity, negative = inhibition in assay [3] was -11.3%. The Potency in assay [4] was greater than 20.6 µM.

Take `COCCOC(=O)c1c(C)nc(SCC(=O)Nc2ccc(OC)cc2)c(C#N)c1-c1ccco1`: the values for the activity change, negative = inhibition in assay [1] and in assay [2] were -13.3% and -14.8%, respectively. Also, the activity, negative = inhibition in assay [3] is -16.8%. Also, the Potency in assay [4] was greater than 20.6 µM.

`CCNc1sc(C(=O)c2cccs2)c(N)c1C#N`: the activity change, negative = inhibition is -8.55% in assay [1] and 20.9% in assay [2]. Besides, the activity, negative = inhibition in assay [3] is -7.29%. For the same molecule, the Potency in assay [4] is greater than 20.6 µM.

For the molecule `CC(=O)OCC(=O)[C@H]1CC[C@H]2[C@@H]3CC=C4C[C@@H](O)CC[C@]4(C)[C@H]3CC[C@]12C`, the figures for the activity change, negative = inhibition in assay [1] and in assay [2] were 12.9% and 4.8%, respectively. In addition, the activity, negative = inhibition in assay [3] was -2.21%. Moreover, the Potency in assay [4] was greater than 20.6 µM.

Turning to `CCC(NC(=O)Nc1cc(OC)c(OC)c(OC)c1)(C(F)(F)F)C(F)(F)F`, the activity change, negative = inhibition in assay [1] was -13.9%; in assay [2] it was 14.9%. Besides, the activity, negative = inhibition in assay [3] was -1.91%. Also, the Potency in assay [4] was greater than 20.6 µM.

Take `Nc1ccc2c3c(cccc13)CC2`: the activity change, negative = inhibition in assay [1] is 0.829%; in assay [2] it was 11.5%. The activity, negative = inhibition in assay [3] is 7.79%. For the same molecule, in assay [4], the Potency is 3.98 µM (active).

Turning to `COc1cccc(C2=CC(c3ccccc3)n3nnnc3N2)c1` (stereo not given), the activity change, negative = inhibition in assay [1] was -3.96%; in assay [2], -25.6%. The activity, negative = inhibition in assay [3] was -10.3%. In addition, the Potency in assay [4] was greater than 20.6 µM.

Regarding `Cc1ccc2c(=O)c(CN(C)C3CCN(C)CC3)c(C)[nH]c2c1C`, the results for the activity change, negative = inhibition in assay [1] and in assay [2] were 0.184% and -6.29%, respectively. Further, in assay [3], the activity, negative = inhibition is 5.33%. The Potency in assay [4] was greater than 20.6 µM.

In the case of `CCCCSc1nnc(-c2ccc(NC(C)=O)cc2)n1C`, the results for the activity change, negative = inhibition in assay [1] and in assay [2] were -14.2% and 12.4%, respectively. For the same molecule, the activity, negative = inhibition in assay [3] is 0.987%. The Potency in assay [4] is greater than 20.6 µM.

Consider `O=c1[nH]c(CN2CCCCC2)nc2c1C1(CCCCC1)Cc1ccccc1-2`, for which the activity change, negative = inhibition was 24.9% in assay [1] and 4.2% in assay [2]. The activity, negative = inhibition in assay [3] was -5.46%. Further, the Potency in assay [4] is greater than 20.6 µM.

As to `CCOC(=O)c1ccc(CSc2ncn[nH]2)o1`, the activity change, negative = inhibition in assay [1] was 0.882%; in assay [2] it was -2.95%. Also, the activity, negative = inhibition in assay [3] was 5.39%. In assay [4], the Potency was greater than 20.6 µM.

Consider `COc1ccc(/C(O)=C2/C(=O)C(=O)N(c3ncccn3)C2c2ccc(OC)c(OC)c2)cc1` (stereo not given), for which the figures for the activity change, negative = inhibition in assay [1] and in assay [2] were 10.2% and -0.912%, respectively. In assay [3], the activity, negative = inhibition was -6.81%. Besides, the Potency in assay [4] is greater than 20.6 µM.

For `O=C(CC(c1ccco1)S(=O)(=O)c1ccccc1)c1ccc(F)cc1` (stereo not given), the results for the activity change, negative = inhibition in assay [1] and in assay [2] were -0.192% and -1.61%, respectively. Moreover, the activity, negative = inhibition in assay [3] is -7.8%. Also, in assay [4], the Potency was greater than 20.6 µM.

Turning to `COc1cc(C(=O)Nc2ccc(O)cc2C(=O)O)ccc1OC(C)=O`, the activity change, negative = inhibition in assay [1] is -6.46%; in assay [2], 22.4%. For the same molecule, the activity, negative = inhibition in assay [3] was 6.09%. The Potency in assay [4] was greater than 20.6 µM.

As for `CCCNC1=C(C)C(=O)CC1`, the values for the activity change, negative = inhibition in assay [1] and in assay [2] were 11.1% and -5.45%, respectively. The activity, negative = inhibition in assay [3] is 0.709%. Moreover, the Potency in assay [4] was greater than 20.6 µM.

With `CC1N(O)C(c2ccc(Cl)cc2Cl)N(O)C1(C)C` (stereo not given), the activity change, negative = inhibition is -0.0716% in assay [1] and -14.6% in assay [2]. Also, the activity, negative = inhibition in assay [3] is 2.16%. For the same molecule, in assay [4], the Potency is greater than 20.6 µM.

For the molecule `COc1ccc(OC)c(C2C(C#N)=C(N)Oc3cc(C)[nH]c(=O)c32)c1` (stereo not given), the activity change, negative = inhibition in assay [1] is -7.62%; in assay [2], -4.06%. Further, the activity, negative = inhibition in assay [3] is 3.99%. In addition, in assay [4], the Potency was greater than 20.6 µM.

For `O=C(COc1ccc(F)cc1)OCCN1CCOCC1`, the activity change, negative = inhibition in assay [1] was -4.17%; in assay [2] it was -0.67%. Also, the activity, negative = inhibition in assay [3] is 11.3%. For the same molecule, in assay [4], the Potency was greater than 20.6 µM.

On to `COCCNc1nc2c(c(=O)n(C)c(=O)n2C)n1Cc1cccc(C(F)(F)F)c1`, for which the activity change, negative = inhibition in assay [1] is 13.5%; in assay [2] it was 5.18%. The activity, negative = inhibition in assay [3] was 226%. Besides, the Potency in assay [4] is greater than 20.6 µM.

With `Cc1ccc(-c2nn(C)c(=O)c3ccccc23)cc1CN1CCOCC1`, the figures for the activity change, negative = inhibition in assay [1] and in assay [2] were 16.4% and -19.8%, respectively. Also, the activity, negative = inhibition in assay [3] is -0.983%. The Potency in assay [4] is greater than 20.6 µM.

With `COC(=O)CSc1nc(N)nc(C)c1Br`, the activity change, negative = inhibition in assay [1] was 5.47%; in assay [2], 1.04%. Besides, the activity, negative = inhibition in assay [3] was 2.44%. Moreover, the Potency in assay [4] was greater than 20.6 µM.

Consider `OCCCc1nc2ccccc2n1CCc1ccccc1`, for which the activity change, negative = inhibition in assay [1] is 6.55%; in assay [2] it was -7.48%. Besides, the activity, negative = inhibition in assay [3] was -0.378%. Further, in assay [4], the Potency is greater than 20.6 µM.

For `CCCOC(=O)CSC1=C(C#N)C(c2ccc3c(c2)OCO3)CC(=O)N1` (stereo not given), the activity change, negative = inhibition was -0.809% in assay [1] and 11.1% in assay [2]. Also, the activity, negative = inhibition in assay [3] was 1.94%. In addition, in assay [4], the Potency was greater than 20.6 µM.

In the case of `COc1ccc(OC)c(C2=Nn3c(nnc3C3CCCCC3)SC2)c1`, the activity change, negative = inhibition is -18.2% in assay [1] and -5.08% in assay [2]. For the same molecule, in assay [3], the activity, negative = inhibition is -1.6%. The Potency in assay [4] was greater than 20.6 µM.

`N#CC1=C(N)OC2=C(C(=O)CCC2)C1CCc1ccccc1` (stereo not given): the activity change, negative = inhibition is -2.2% in assay [1] and -13.6% in assay [2]. The activity, negative = inhibition in assay [3] is 8.87%. In assay [4], the Potency is greater than 20.6 µM.

The values are drawn from PubChem BioAssay (NCATS).
